Consider 13 molecules from PubChem BioAssay (EPA / NIEHS).

Several values for one entry are separate records, joined by “and”; a condition that tells them apart may be missing. Identical values can stand only once. Where a structure was tested more than once in an assay, its records may differ in their call. Activity calls are given as the source filed them. The calls were made as follows: active = hit-call score of the fitted dose curve at least 0.9, where 1 is the maximum; inactive = score below 0.9.

Read-out in test [1]: Transforming growth factor beta 1 (TGFb1), TGFB1 (gene 7040)
The test can be described thus: BSK_KF3CT_TGFb1: BioMAP Diversity Plus: KF3CT Assay for Transforming growth factor beta 1 (TGFb1) Biomarker Activity (AID 2283072). The settings on record: primary human keratinocytes with fibroblasts; actives raise or lower the signal. An outline of the steps: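 KF3CT co-culture (keratinocytes + fibroblasts), 24 h exposure → TGF-b1 ELISA → bidirectional fit, DMSO = baseline. Parallel SRB total-protein staining (0.1% SRB, 10% TCA fixation, 560 nm) for cytotoxicity.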

Read-out in test [2]: C-C motif chemokine 2 (Homo sapiens) (UniProt P13500)
Description: BSK_KF3CT_MCP1: BioMAP Diversity Plus: KF3CT Assay for Monocyte Chemoattractant Protein 1 (MCP1/CCL2) Biomarker Activity (AID 2283073). The settings on record: primary human keratinocytes with fibroblasts; actives raise or lower the signal. An outline of the steps:
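KF3CT skin co-culture (keratinocytes/foreskin fibroblasts), 24 h post-dose; MCP-1 by ELISA; gain/loss of signal fit bidirectionally vs DMSO baseline.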

Read-out in test [3]: Matrix Metallopeptidase 9 (MMP9), MMP9 (gene 4318)
Description: BSK_KF3CT_MMP9: BioMAP Diversity Plus: KF3CT Assay for Matrix Metallopeptidase 9 (MMP9) Biomarker Activity (AID 2283074).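 As to AC50: MMP9 protein level quantified by ELISA in the co-culture.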 Particulars: primary human keratinocytes with fibroblasts; actives raise or lower the signal. An outline of the steps:
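Values come from bidirectional fitting relative to DMSO of MMP-9 levels, which were measured by ELISA. Measurements were taken 24 h after chemical dosing of a keratinocyte and foreskin fibroblast co-culture.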

Read-out in test [4]: urokinase plasminogen activator (uPA), PLAU (gene 5328)
The test can be described thus: BSK_KF3CT_uPA: BioMAP Diversity Plus: KF3CT Assay for urokinase plasminogen activator (uPA) Biomarker Activity (AID 2283075). The settings on record: primary human keratinocytes with fibroblasts; actives raise or lower the signal. The method, boiled down: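 Values derive from bidirectional fitting against DMSO controls. Keratinocyte/foreskin fibroblast co-cultures received chemical; 24 h later uPA was detected by ELISA, with SRB total-protein staining in parallel wells for overt cytotoxicity.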

Read-out in another test: CD40, CD40 (gene 958)
Description: BSK_LPS_CD40: BioMAP Diversity Plus: LPS Assay for CD40 Biomarker Activity (AID 2283076). The settings on record: primary human HUVEC with PBMC; actives raise or lower the signal. The method, boiled down: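 ELISA readout of CD40 in HUVEC/PBMC co-culture (BSK_LPS system), 24 h post-dosing; bidirectional curve fit, DMSO baseline; parallel SRB total-protein staining for cytotoxicity.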

Read-out in test [5]: E-selectin (Homo sapiens) (UniProt P16581)
The test can be described thus: BSK_LPS_Eselectin: BioMAP Diversity Plus: LPS Assay for Eselectin Biomarker Activity (AID 2283077). The settings on record: primary human HUVEC with PBMC; actives raise or lower the signal. The method, boiled down: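 ELISA readout of E-selectin, 24 h post-dose, HUVEC + PBMC co-culture (LPS system). Gain or loss of signal vs DMSO baseline, bidirectional fit.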

Read-out in test [6]: Interleukin-8 (IL8), CXCL8 (gene 3576)
Description: BSK_LPS_IL8: BioMAP Diversity Plus: LPS Assay for Interleukin-8 (IL8) Biomarker Activity (AID 2283078). The settings on record: primary human HUVEC with PBMC; actives raise or lower the signal. The method, boiled down:
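HUVEC + PBMC co-culture, LPS-activated; test chemicals dosed, IL-8 read by ELISA at 24 h. Bidirectional curve fit vs DMSO baseline (gain or loss of signal).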

Test [7] is described as follows: BSK_LPS_SRB: Viability Assessment in the BioMAP Diversity Plus: LPS Assay (AID 2283079).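 Also: total protein by sulforhodamine B absorbance as a cytotoxicity measure; measured one day after compound addition; fitted in both directions against DMSO so loss or gain of signal counts.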 The settings on record: primary human HUVEC with PBMC. An outline of the steps:
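HUVEC + PBMC co-culture, LPS-stimulated; compound 24 h. 10% TCA fix, 0.1% SRB stain, A560. Bidirectional fit vs DMSO.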

Read-out in test [8]: Interleukin-1 alpha (IL1a), IL1A (gene 3552)
Description: BSK_LPS_IL1a: BioMAP Diversity Plus: LPS Assay for Interleukin-1 alpha (IL1a) Biomarker Activity (AID 2283080). Particulars: primary human HUVEC with PBMC; actives raise or lower the signal. An outline of the steps:
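HUVEC/PBMC co-culture, LPS system; 24 h after dosing; IL-1a by ELISA; gain or loss of signal fitted bidirectionally vs DMSO baseline.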

Read-out in test [9]: Monocyte Chemoattractant Protein-1 (MCP1), CCL2 (gene 6347)
Description: BSK_LPS_MCP1: BioMAP Diversity Plus: LPS Assay for Monocyte Chemoattractant Protein-1 (MCP1) Biomarker Activity (AID 2283081).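 As to AC50: secreted MCP-1 protein quantified by ELISA in culture supernatant.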 Particulars: primary human HUVEC with PBMC; actives raise or lower the signal. The method, boiled down: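 ELISA read-out of MCP-1 after 24 h chemical dosing of a human umbilical vein endothelial cell/peripheral blood mononuclear cell co-culture stimulated with LPS. Gain or loss of signal fitted relative to DMSO controls.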

E-selectin (Homo sapiens), sequence (P16581 whole entry, looked up): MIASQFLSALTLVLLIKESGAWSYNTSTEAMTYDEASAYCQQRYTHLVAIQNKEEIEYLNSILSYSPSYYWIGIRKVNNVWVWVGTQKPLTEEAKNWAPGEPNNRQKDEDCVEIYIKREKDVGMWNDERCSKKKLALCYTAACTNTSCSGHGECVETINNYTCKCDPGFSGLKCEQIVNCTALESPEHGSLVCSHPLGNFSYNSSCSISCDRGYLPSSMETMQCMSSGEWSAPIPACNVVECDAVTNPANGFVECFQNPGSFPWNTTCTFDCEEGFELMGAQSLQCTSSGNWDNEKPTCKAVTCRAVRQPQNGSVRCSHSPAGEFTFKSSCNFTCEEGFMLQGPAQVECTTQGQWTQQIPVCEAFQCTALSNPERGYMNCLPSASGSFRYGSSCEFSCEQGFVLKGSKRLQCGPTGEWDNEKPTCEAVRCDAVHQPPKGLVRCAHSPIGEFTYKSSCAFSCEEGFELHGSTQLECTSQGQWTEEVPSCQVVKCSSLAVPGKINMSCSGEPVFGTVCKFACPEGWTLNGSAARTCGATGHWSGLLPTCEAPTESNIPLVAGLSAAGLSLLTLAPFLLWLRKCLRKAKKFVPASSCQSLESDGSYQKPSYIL

A word on the AC50: it is the concentration giving half of the maximal activity seen. For the molecule `CNC(=O)Oc1cccc(N=CN(C)C)c1`, the result in test [1], in [2], in test [3], in test [4], in [7] and in test [8] was inactive. Besides, the outcome in [9] was inactive. In addition, the AC50 is 13.5 µM (active) with CD40, CD40 (gene 958); 20 µM (active) in test [5]; 20 µM (active) in [6].

Regarding `Cc1cc(C)nc(NC(=O)NS(=O)(=O)c2ccccc2C(=O)OC2COC2)n1`, the outcome is “inactive” in test [1]; “inactive” in test [2]; “inactive” in [3]; “inactive” in test [4]; “inactive” in the test with CD40, CD40 (gene 958); “inactive” in [5]. The result in test [6], in test [7], in test [8] and in test [9] was inactive.

With `CNC(=O)Oc1ccccc1OC(C)C`, the outcome in [1] was “inactive”; in test [3] it was “inactive”; in test [4], “inactive”; with CD40, CD40 (gene 958), “inactive”; in test [5], “inactive”; in test [6] it was “inactive”. Moreover, the outcome in [7], in test [8] and in test [9] was inactive. In addition, the AC50 in test [2] is 0.147 µM (active).

Consider `CCC(C)Nc1c([N+](=O)[O-])cc(C(C)(C)C)cc1[N+](=O)[O-]` (stereo not drawn), for which the result in test [1], in test [2], in test [3], in test [4], in [6] and in test [8] was inactive. In test [9], the outcome was inactive. Further, the AC50 with CD40, CD40 (gene 958) was 31.9 µM (active); in test [5], 14.6 µM (active).

Regarding `ClC1C(Cl)C(Cl)C(Cl)C(Cl)C1Cl` (stereo not drawn), in test [1], the AC50 is 20 µM (active). The outcome in test [1] is “inactive”; in [2] it was “inactive”; in [3], “inactive”; in test [4], “inactive”; in the test with CD40, CD40 (gene 958) it was “inactive”; in test [5] it was “inactive”. Further, the result in test [6], in test [8] and in test [9] was inactive.

Consider `N#Cc1c(Cl)c(Cl)c(Cl)c(C#N)c1Cl`, for which the AC50 in [1] was 1.32 µM (active); in test [2], 1.79 µM (active); in test [3], 1.23 µM (active); in test [4], 1.66 µM (active); with CD40, CD40 (gene 958) it was 0.148 µM (active); in [5] it was 0.758 µM (active). Moreover, the AC50 in test [6] was 1.2 µM (active); in [7], 3.65 µM (active); in [8], 1.03 µM (active); in test [9], 1.16 µM (active).

On to `CCC(C)(C)C(=O)OC1=C(c2ccc(Cl)cc2Cl)C(=O)OC12CCCCC2`, for which the half-maximal activity concentration (AC50) in test [1] is 31 µM (active); in test [2] it was 31.4 µM (active); in [3] it was 20 µM (active); in test [4], 30.9 µM (active); with CD40, CD40 (gene 958), 10.5 µM (active); in [5] it was 25.3 µM (active). In addition, the concentration at half-maximal activity (AC50) is 32.6 µM (active) in test [6], 36.5 µM (active) in test [8] and 31.2 µM (active) in [9].

Consider `O=C(O)COc1ccc(Cl)cc1Cl`, for which the outcome is “inactive” in test [1]; “inactive” in [2]; “inactive” in test [3]; “inactive” in test [4]; “inactive” with CD40, CD40 (gene 958); “inactive” in test [5]. For the same molecule, the outcome in test [6], in test [8] and in [9] was inactive.

For `O=[N+]([O-])/N=C1\NCCN1Cc1ccc(Cl)nc1`, the outcome in [1] was “inactive”; in [2], “inactive”; in [3], “inactive”; in test [4] it was “inactive”; with CD40, CD40 (gene 958) it was “inactive”; in [5], “inactive”. In addition, the outcome in test [6], in test [8] and in test [9] was inactive.

On to `O=C(O)CCCOc1ccc(Cl)cc1Cl`, for which the outcome was “inactive” in test [1]; “inactive” in [2]; “inactive” in test [3]; “inactive” in test [4]; “inactive” in the test with CD40, CD40 (gene 958); “inactive” in test [5]. Also, the result in test [6], in test [8] and in test [9] was inactive.

Regarding `Oc1cc(Cl)ccc1Oc1ccc(Cl)cc1Cl`, the half-maximal activity concentration (AC50) in test [1] was 18.5 µM (active) [middle of 4 runs]; in test [2], 36.6 µM (active) [middle of 4 runs]; in [3], 15.2 µM (active) [middle of 4 runs]; in [4], 31 µM (active) [middle of 4 runs]; in the test with CD40, CD40 (gene 958), 12.3 µM (active) and 9.21 µM (active) and 12.1 µM (active); in test [5], 15.6 µM (active) [middle of 4 runs]. For the same molecule, the concentration at half-maximal activity (AC50) is 27.6 µM (active) [middle of 4 runs] in [6]; 14.3 µM (active) and 14.6 µM (active) and 29 µM (active) in test [8]; 19.9 µM (active) [middle of 4 runs] in test [9].

With `N#CN`, the outcome in test [1] is “inactive”; in test [2] it was “inactive”; in [3], “inactive”; in [4] it was “inactive”; in the test with CD40, CD40 (gene 958) it was “inactive”; in test [5], “inactive”. In addition, the result in test [6], in test [8] and in [9] was inactive.

Turning to `COP(=S)(OC)Oc1ccc(SC)c(C)c1`, the outcome in test [1] was “inactive”; in [2] it was “inactive”; in test [3] it was “inactive”; in test [4], “inactive”; with CD40, CD40 (gene 958), “inactive”; in [5] it was “inactive”. For the same molecule, the result in [6], in [8] and in [9] was inactive. For the same molecule, the half-maximal activity concentration (AC50) in [7] was 30.6 µM (active).
